The supplement of paper PMC11732987, “Enantioselective OTUD7B fragment discovery through chemoproteomics screening and high-throughput optimisation” (Communications Chemistry, 2025)

Columns and labels:
Experiment in all cases: log2 ratio of Biotin-Ahx-Ub-VS probe labelling (fragment/DMSO); higher = less target engagement (more negative = stronger competition), active = hit call of the paper (q ≤ 0.05, log2 ratio ≤ -1)
Conditions in all cases: compound concentration: 200 uM; treatment time: 3 h
ALG13 = target: T1, ALG13 (UniProt Q9NP73)
T1 sequence (whole entry): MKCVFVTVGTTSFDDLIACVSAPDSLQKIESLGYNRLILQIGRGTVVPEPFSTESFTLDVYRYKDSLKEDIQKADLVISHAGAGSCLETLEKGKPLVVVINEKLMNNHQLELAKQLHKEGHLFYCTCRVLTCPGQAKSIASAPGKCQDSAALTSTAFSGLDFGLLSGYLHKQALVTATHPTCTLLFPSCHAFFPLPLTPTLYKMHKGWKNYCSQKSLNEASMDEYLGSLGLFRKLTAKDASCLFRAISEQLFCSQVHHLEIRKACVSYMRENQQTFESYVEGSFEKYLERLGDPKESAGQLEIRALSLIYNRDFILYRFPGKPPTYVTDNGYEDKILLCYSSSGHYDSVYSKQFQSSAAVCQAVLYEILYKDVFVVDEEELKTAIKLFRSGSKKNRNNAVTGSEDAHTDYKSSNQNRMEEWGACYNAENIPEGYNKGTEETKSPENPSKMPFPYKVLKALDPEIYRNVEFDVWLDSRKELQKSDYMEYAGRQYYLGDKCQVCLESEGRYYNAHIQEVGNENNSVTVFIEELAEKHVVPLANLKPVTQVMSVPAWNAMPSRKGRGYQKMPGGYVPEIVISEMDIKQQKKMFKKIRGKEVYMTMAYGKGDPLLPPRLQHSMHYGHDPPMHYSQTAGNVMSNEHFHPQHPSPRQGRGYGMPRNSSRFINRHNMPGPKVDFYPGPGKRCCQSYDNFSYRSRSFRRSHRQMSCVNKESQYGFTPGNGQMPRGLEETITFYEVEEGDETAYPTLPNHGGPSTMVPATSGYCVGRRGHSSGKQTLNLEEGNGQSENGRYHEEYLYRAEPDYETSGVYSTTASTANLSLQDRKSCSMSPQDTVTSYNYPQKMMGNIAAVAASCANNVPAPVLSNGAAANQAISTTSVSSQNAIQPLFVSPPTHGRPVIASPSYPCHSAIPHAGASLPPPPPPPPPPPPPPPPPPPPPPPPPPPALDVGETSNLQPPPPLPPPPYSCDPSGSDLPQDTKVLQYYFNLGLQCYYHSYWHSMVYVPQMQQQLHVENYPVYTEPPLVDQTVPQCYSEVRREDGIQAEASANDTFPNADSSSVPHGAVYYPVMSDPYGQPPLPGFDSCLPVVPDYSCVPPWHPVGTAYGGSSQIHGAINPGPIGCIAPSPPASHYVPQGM
Procedure, shortened: (§1)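 Lysate from HEK293T cells, 495 µg per sample in Tris/CHAPS/IGEPAL buffer with protease inhibitors, was treated for 3 h in triplicate with fragment at 200 µM or vehicle. Biotin-Ahx-Ub-VS was next added at 0.5 µM final for 1 h. The labelled DUBs were enriched with NeutrAvidin, digested with LysC and trypsin, and run by diaPASEF LC-MS/MS, with values given as average log2 fragment/vehicle ratios by unpaired t-test on global-median-normalised Spectronaut quantities of proteins with ≥2 unique peptides.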

ATXN3 = ATXN3 (UniProt P54252)
Chain of ATXN3 (P54252 whole entry): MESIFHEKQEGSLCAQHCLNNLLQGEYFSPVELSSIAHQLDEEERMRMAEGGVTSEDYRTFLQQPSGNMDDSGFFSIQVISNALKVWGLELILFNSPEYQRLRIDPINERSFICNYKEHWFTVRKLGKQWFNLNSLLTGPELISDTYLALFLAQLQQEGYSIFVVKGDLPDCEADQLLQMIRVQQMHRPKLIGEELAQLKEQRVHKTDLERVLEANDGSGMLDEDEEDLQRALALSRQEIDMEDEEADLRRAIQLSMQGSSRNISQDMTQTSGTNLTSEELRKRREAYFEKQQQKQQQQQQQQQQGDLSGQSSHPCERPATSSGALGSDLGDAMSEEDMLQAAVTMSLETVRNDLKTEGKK
Procedure, shortened: as §1

BAP1 = target: T2, BAP1 (UniProt Q92560)
T2 sequence (whole entry): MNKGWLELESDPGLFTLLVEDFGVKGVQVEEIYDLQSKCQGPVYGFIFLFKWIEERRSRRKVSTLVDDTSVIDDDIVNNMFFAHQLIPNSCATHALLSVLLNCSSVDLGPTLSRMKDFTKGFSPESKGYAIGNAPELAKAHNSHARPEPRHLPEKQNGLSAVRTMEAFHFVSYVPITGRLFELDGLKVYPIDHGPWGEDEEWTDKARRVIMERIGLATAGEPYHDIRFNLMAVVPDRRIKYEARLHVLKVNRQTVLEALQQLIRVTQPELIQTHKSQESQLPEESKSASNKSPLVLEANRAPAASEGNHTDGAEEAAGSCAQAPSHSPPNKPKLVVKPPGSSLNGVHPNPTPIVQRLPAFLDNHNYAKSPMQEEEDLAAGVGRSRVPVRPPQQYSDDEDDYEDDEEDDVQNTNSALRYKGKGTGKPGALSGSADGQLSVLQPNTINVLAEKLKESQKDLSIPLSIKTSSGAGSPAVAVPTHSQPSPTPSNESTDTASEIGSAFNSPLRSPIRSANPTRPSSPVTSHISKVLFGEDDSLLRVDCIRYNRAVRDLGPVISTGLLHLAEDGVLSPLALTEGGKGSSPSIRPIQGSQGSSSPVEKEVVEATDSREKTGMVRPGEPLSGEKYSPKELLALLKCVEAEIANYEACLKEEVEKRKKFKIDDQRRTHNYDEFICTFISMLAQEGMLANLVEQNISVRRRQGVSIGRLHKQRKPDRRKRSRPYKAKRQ
Procedure, shortened: as §1

EIF3F = EIF3F (UniProt O00303)
Chain of EIF3F (O00303 whole entry): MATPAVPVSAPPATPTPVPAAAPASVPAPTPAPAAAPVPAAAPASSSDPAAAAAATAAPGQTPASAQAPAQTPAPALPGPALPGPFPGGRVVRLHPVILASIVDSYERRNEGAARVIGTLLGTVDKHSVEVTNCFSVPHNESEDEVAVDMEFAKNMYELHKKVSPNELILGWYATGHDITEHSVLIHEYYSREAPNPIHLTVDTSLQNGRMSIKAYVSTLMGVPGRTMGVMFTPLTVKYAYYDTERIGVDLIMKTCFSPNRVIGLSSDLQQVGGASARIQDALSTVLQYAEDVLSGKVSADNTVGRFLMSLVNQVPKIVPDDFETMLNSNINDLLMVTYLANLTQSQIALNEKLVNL
Procedure, shortened: as §1

EIF3H = EIF3H (UniProt O15372)
Chain of EIF3H (O15372 whole entry): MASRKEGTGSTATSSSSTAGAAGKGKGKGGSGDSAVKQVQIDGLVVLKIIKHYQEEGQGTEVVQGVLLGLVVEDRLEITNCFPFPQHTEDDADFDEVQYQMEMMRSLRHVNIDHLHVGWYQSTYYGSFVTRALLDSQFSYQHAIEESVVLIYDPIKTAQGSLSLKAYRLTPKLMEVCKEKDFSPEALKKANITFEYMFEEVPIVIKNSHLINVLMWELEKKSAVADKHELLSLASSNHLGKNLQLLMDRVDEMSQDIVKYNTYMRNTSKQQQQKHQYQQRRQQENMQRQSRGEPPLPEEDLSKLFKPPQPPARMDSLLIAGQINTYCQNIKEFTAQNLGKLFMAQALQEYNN
Procedure, shortened: as §1

FAM105A = target: T3, FAM105A (UniProt Q9NUU6)
T3 sequence (whole entry): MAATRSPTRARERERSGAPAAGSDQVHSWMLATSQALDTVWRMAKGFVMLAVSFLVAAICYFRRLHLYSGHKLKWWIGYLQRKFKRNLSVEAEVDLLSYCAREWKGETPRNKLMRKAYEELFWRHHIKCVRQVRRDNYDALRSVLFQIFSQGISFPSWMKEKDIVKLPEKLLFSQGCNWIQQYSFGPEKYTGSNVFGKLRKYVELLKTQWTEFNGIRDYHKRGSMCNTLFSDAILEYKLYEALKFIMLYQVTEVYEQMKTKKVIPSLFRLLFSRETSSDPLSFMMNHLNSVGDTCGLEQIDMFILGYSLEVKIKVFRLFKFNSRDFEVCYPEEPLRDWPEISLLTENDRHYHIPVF
Procedure, shortened: as §1

OTUB1 = OTUB1 (UniProt Q96FW1)
Chain of OTUB1 (Q96FW1 whole entry): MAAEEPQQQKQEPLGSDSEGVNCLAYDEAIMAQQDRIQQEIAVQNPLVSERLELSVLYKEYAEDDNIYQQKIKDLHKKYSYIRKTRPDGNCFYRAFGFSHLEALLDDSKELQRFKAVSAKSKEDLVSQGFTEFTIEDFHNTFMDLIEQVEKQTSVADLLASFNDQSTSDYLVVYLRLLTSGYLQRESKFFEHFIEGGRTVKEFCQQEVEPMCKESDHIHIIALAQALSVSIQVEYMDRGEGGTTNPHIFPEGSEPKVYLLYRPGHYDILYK
Procedure, shortened: as §1

OTUD4 = target: T4, OTUD4 (UniProt Q01804)
T4 sequence (whole entry): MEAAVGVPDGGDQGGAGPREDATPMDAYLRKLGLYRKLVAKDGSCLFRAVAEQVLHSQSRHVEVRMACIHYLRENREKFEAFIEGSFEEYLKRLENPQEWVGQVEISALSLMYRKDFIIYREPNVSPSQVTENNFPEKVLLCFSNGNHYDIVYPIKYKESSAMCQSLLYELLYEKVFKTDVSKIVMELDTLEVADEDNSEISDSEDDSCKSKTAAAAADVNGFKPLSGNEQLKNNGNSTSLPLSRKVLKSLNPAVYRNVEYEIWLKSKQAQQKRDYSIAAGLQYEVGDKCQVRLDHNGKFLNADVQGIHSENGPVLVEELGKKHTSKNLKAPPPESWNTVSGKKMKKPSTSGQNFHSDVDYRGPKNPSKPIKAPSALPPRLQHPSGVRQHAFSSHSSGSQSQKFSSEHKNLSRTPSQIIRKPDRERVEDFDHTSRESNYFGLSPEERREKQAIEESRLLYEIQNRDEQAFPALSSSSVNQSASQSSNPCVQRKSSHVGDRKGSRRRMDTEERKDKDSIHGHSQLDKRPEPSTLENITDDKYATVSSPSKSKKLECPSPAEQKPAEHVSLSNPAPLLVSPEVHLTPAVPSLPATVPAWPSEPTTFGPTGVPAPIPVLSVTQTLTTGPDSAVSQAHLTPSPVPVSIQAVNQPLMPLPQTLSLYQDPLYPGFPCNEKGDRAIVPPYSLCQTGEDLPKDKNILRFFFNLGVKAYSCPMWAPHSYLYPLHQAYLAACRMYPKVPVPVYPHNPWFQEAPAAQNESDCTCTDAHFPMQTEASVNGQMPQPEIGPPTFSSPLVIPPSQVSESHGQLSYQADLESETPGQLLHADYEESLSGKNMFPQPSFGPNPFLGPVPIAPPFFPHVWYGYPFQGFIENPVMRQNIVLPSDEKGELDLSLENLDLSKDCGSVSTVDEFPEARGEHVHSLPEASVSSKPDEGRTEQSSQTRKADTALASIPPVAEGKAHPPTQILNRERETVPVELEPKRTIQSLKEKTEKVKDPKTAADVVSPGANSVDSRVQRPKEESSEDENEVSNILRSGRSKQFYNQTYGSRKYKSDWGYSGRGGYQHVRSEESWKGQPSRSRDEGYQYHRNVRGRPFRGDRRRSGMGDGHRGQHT
Procedure, shortened: as §1

OTUD5 = target: T5, OTUD5 (UniProt Q96G74)
T5 sequence (whole entry): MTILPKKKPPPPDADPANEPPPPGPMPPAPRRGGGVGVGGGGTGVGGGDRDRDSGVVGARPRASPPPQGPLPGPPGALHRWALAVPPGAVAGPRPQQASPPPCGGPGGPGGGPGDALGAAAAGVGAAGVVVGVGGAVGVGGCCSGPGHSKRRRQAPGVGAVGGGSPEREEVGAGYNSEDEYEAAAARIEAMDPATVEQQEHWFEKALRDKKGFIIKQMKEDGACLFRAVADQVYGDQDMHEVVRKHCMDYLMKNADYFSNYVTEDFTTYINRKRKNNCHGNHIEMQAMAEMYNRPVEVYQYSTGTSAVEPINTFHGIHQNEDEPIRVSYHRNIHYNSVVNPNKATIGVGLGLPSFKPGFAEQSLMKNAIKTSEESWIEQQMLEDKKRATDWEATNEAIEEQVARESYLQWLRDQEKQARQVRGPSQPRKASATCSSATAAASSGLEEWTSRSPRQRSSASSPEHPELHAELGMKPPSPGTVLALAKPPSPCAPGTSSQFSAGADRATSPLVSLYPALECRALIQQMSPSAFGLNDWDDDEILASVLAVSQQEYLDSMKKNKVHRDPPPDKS
Procedure, shortened: as §1

Measured: log2 ratio of Biotin-Ahx-Ub-VS probe labelling

O=C(CCl)N1CCc2sccc2C1
inactive: ALG13 -0.104 | ATXN3 -0.969 | BAP1 -0.988 | EIF3F -0.211 | EIF3H -0.00567 | FAM105A -0.348 | OTUB1 -0.126 | OTUD4 -0.819 | OTUD5 -0.923
